From PubChem BioAssay (Tox21)
Several values for one entry are separate records, joined by “and”; a condition that tells them apart may be missing. Identical values can stand only once. Results filed as inconclusive are left out. Unmarked numbers belong to inactive results. Activity calls are given as the source filed them. Calls come from the whole dose curve; as a rule, active = well fitted cell-killing curve with a large enough effect in the repeat runs; inconclusive = weak or mixed curves, or effect the other way; inactive = flat fitted curve, though single readings scatter.

Assay: cAMP Responsive Elements (CRE) small molecule antagonists, cell-based qHTS assay: qHTS cell viability counter screen (AID 2060913); note: nearly all actives have a fitted effect of over 40% in size
Conditions: CRE-bla HEK293T viability, CellTiter-Glo luminescence, 5 h; series mostly up to 92.4 µM; viability change, negative = cytotoxic: at the top concentration
In short: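 Cytotoxicity counter screen multiplexed with the CRE-bla antagonist read: HEK293T cells in DMEM with dialyzed FBS and 25 mM HEPES were treated 3 hrs under 0.25 uM final NKH477, then viability measured by CellTiter-Glo luminescence.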
% is set by controls: 0 for no effect and ±100 for the full control effect; potency is the fitted concentration of half-maximal effect.

Compound	Potency	viability change, negative = cytotoxic
O=C(COc1ccc(Cl)cc1)N1CCN(Cc2ccc3c(c2)OCO3)CC1	inactive	–
C=CC(=O)N1CCOCC1	–	-5.76%
NC(Cc1c[nH]c2ccccc12)C(=O)O (stereo not given)	–	16.1% [at 42.5 µM]
C=C(C)C1CCC(C)CC1O (stereo not given)	–	1.4%
CO/N=C1\CN(c2nc3c(cc2F)c(=O)c(C(=O)O)cn3C2CC2)CC1CN (stereo not given)	–	-0.36% [at 42.5 µM]
CCCc1ncc(C(=O)O)s1	–	10.4% [at 42.5 µM]
Cc1ccc([N+](=O)[O-])c(N)c1	–	-3.52%
CCC(=O)OC(C)c1ccccc1 (stereo not given)	–	-2.37%
c1ccc(-c2nc[nH]c2-c2ccccc2)cc1	–	-1.97% [at 42.5 µM]
CCc1cc(S(=O)(=O)O)c2cc(C(C)C)cccc1-2	–	14.1% [at 42.5 µM]
CC(=O)Oc1ccc(C(C)=O)cc1	–	-2.2%
Nc1ccc(Oc2ccc(Cl)cc2)cc1	–	-13.5%
COc1cc(Cl)ccc1Oc1ccc(Cl)cc1Cl	–	-16.5%
C=C(C)C(=O)Nc1ccc(Cl)c(Cl)c1	inactive	–
Nc1ncnc(Nc2ccccc2)n1	–	14.5% [at 42.5 µM]
CC1=CC(=O)CC(C)(C)C1(O)/C=C/C(C)=C\C(=O)O (stereo not given)	–	-1.57%
Cc1c(Cn2ccnc2)c2ccccc2n1CCC(=O)O	–	1.83% [at 42.5 µM]
Cc1c(C)n(CCN(C)C)c2ccc(C(=O)OCCN(C)C)cc12	–	-0.195% [at 42.5 µM]
OCC1CC2CC1C1CCC(CO)C21 (stereo not given)	–	5.24%
CCCCCCCCCc1ccc(OCCOCCO)cc1	22.8 µM (active)	–

Compound	Potency	viability change, negative = cytotoxic
O=S(=O)(O)c1cccc2c(S(=O)(=O)O)cccc12	–	-3.13%
C=CCNc1nc(NCC=C)nc(N2CCN(C(c3ccc(F)cc3)c3ccc(F)cc3)CC2)n1	–	-15.4% [at 42.5 µM]
CC(C)(C)c1ccc(S)cc1	–	-2.8%
OCCN(CCO)CCN(CCO)CCO	–	3.07%
Cc1c(C)n(Cc2ccccc2)c2ccc(C(=O)OCCN(C)C)cc12	–	-4.86% [at 42.5 µM]
O=C(CCCN1CCC(O)(c2ccc(Br)cc2)CC1)c1ccc(F)cc1	–	-14.7% [at 42.5 µM]
CC(C)CC(C)O (stereo not given)	inactive	–
OCCOCC#CCOCCO	–	5.16%
CC(CCO)CCc1ccccc1 (stereo not given)	–	-0.841%
Cc1c(Cl)c(=O)oc2cc(O)ccc12	–	-0.57%
Cc1ccc(S(=O)(=O)Oc2ccc(N=Nc3ccc(-c4ccc(N=Nc5c(O)ccc6cc(S(=O)(=O)O)cc(S(=O)(=O)O)c56)c(C)c4)cc3C)cc2)cc1	inactive	–
CC(C)CCCCCCOC(=O)C1CCCCC1C(=O)OCCCCCCC(C)C (stereo not given)	–	7.32%
Cc1c(Cl)cccc1Cl	–	6.98%
CNc1c2c(nn1C)CCCC2	–	-0.578% [at 42.5 µM]
CCCCCCCCCCCCc1ccccc1O	53.8 µM (active) and 32 µM (active)	–
ClC(Cl)(Br)Br	–	1.74%
CCOc1nc2cccc(C(=O)OC(C)OC(=O)OC3CCCCC3)c2n1Cc1ccc(-c2ccccc2-c2nn[nH]n2)cc1 (stereo not given)	48.5 µM (active)	–
O=CCc1ccccc1	inactive	–
CC[N+](CC)(CC)CCOc1ccc(/C=C/c2ccccc2)cc1	–	-9.73% [at 42.5 µM]
CC(C)NNC(=O)c1ccncc1	–	7.41% [at 42.5 µM]
